# Source: PubChem BioAssay
# “And” between values parts separate entries of the source, which are not always exact repeats. Identical values can stand only once. Records with an inconclusive call do not appear. Where a structure was tested more than once in an assay, its records may differ in their call. The source made the active and inactive calls. Unless noted, no cut-off is given here; in the data, nearly all actives have AC50 up to about 26 µM.
# Experiments:
# [1] = viability loss in pontine glioma line – cell-based, SU-DIPG-XXV, MIPE5.0, CellTiter-Glo, qHTS, dose response (AID 1347065); details: CellTiter-Glo ATP luminescence;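 note: cells exposed to compound for 48 hours before ATP readout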
# [2] = JHH-DIPG-1 glioma cell viability, MIPE5.0 library, CellTiter-Glo luminescence, qHTS (AID 1347067); details: JHH-DIPG-1 glioma viability, CellTiter-Glo ATP luminescence;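 note: cells exposed to compound for 48 hours before readout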
# [3] = SU-DIPG-XXV glioma cell viability, MIPE5.0 library, qHTS (AID 1347068; cut-off not given, nearly all actives have IC50 up to about 30 µM)
# [4] = sensitizers of A549 cells to miR-34 induction, primary screen, imaging, A549 dox-inducible miR-34, nuclei and caspase counts (AID 1347080;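 active = compounds whose cell count with miR-34 switched on is under 0.7 times the count with it off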); details: A549 miR-34 inducible, Hoechst nuclei count, 48 h
# [5] = phospholipid biosynthesis inhibitors in animal cells, primary screen, cell-based, LOPAC library, screen 4 (AID 1347384; call rule not given here); details: phospholipid biosynthesis inhibition screen, at 10 µM
# [6] = survival rescue of mitochondrial mutant cells in low glucose, primary screen, MELAS cybrids, Rieske KO mouse fibroblasts, CellTiter-Glo (AID 1508586;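 active = mean z-score across replicates of 1.96 or higher in either the MELAS or the Rieske mutant cell line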;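 note: z relative to plate mean and SD of compound and empty wells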)
# [7] = target: NAD(+) hydrolase SARM1 (Homo sapiens) (UniProt Q6SZW1); assay: SARM1 TIR NADase inhibitors, cell lysate, NAD-Glo luminescence (AID 1508614;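 active = compound whose remaining NAD level is above about 45 nM, limit read from the data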;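 note: higher remaining NAD means stronger inhibition of SARM1 NADase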); details: SAM-TIR HEK293T lysate NADase, at 1 µM, stronger effect = higher value
# Sequence of NAD(+) hydrolase SARM1 (Homo sapiens) (Q6SZW1 whole entry, looked up, the tested form may be a part): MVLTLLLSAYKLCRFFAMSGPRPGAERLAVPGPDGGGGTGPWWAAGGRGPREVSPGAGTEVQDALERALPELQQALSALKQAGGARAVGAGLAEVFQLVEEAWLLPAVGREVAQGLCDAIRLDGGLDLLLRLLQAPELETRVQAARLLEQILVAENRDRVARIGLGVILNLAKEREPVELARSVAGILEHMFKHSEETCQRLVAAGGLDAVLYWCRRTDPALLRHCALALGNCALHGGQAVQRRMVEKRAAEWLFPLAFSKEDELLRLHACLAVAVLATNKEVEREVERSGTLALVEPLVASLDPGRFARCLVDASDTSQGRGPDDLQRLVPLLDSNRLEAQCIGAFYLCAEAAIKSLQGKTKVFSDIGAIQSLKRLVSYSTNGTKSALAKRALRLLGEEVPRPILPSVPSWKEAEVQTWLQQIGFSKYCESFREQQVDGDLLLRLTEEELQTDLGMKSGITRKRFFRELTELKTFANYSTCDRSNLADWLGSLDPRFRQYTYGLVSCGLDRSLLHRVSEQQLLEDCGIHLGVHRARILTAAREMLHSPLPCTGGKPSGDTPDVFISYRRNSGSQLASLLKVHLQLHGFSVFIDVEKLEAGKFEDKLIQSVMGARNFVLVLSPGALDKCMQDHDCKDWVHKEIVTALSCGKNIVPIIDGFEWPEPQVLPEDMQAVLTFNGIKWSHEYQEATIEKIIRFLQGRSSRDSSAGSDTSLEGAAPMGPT
# [8] = target: Mitogen-activated protein kinase 7 (Homo sapiens) (UniProt Q13164); assay: ERK5 transactivation activators in reporter cells, primary screen, cell-based, HTS (AID 1508626;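 active = luciferase signal above three times the same-plate solvent-only control wells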;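 note: luciferase driven by Gal4-ERK5 fusion binding five Gal4 sites before minimal TATA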); details: HeLa Gal4-ERK5 transactivation, 18 h, at 5 µM, stronger effect = higher value
# Sequence of Mitogen-activated protein kinase 7 (Homo sapiens) (Q13164 whole entry, looked up, the tested form may be a part): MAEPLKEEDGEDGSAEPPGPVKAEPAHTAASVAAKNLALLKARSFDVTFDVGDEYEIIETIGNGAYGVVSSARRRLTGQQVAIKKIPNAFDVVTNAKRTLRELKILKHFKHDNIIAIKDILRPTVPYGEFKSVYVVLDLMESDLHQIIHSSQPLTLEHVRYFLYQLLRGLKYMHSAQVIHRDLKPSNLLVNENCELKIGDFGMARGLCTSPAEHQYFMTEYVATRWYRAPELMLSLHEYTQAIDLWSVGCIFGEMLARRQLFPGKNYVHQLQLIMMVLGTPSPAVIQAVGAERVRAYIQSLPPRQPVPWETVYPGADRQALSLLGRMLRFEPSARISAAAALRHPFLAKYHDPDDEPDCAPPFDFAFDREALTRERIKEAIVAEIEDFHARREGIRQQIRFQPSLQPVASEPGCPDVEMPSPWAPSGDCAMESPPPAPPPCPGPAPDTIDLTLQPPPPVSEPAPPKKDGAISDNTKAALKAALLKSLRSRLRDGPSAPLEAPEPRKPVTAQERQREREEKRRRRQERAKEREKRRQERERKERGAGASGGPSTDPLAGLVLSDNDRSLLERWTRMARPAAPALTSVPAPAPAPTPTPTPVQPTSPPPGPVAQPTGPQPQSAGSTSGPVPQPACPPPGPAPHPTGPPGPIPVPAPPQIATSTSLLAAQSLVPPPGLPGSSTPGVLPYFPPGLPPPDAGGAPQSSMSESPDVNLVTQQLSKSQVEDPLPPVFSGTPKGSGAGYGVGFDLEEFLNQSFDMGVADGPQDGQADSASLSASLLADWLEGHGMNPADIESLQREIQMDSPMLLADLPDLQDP
# [9] = viability rescue of complex I mutant cybrids, primary screen, cell-based, galactose medium, ATP luminescence (AID 1645843;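 active = z-score of at least 1.8 in each of two replicates, scored against plate mean and spread of sample wells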;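 note: positive z means more ATP and so rescue of galactose-driven cybrid death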); details: complex I mutant cybrid cells, 72 h, stronger effect = higher value
# [10] = SU-DIPG-VI glioma cell viability, MIPE4.0 library, CellTiter-Glo luminescence, qHTS (AID 1347066; cut-off not given, nearly all actives have AC50 up to about 30 µM;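 note: cells exposed to compound for 48 hours before readout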); details: CellTiter-Glo ATP luminescence
# [11] = stronger effect = lower value, cell number ratio, induced over uninduced
# [12] = measured here: relative caspase fold change +Dox/-Dox
# [13] = measured here: total cells with miR-34 induction, stronger effect = lower value
# [14] = measured here: total cells without miR-34 induction
# [15] = MELAS cybrid survival, CellTiter-Glo 48 h, stronger effect = higher value
# [16] = Rieske KO mouse fibroblast survival, CellTiter-Glo 72 h
Compound,outcome [1],outcome [2],outcome [3],"fold change [4, 11]","fold change [4, 12]","cell count [4, 13]","cell count [4, 14]",outcome [5],"z-score [6, 15]","z-score [6, 16]",remaining NAD [7],luciferase signal [8],z-score [9],AC50 [1],outcome [10]
Cc1cn[nH]c1,inactive,inactive,inactive,0.994 (inactive) and 0.902 (inactive),0.844 and 2.49,10200 and 12000,10200 and 13300,inactive,0.667 (inactive),0.0381,10 nM (inactive),44 AU (inactive),0.65 (inactive),,
COC(=O)Nc1nc2ccc(Sc3ccccc3)cc2[nH]1,,,inactive,,,,,,1.35 (inactive) and -2.36 (inactive) and -2.06 (inactive),-0.0455 and -0.127 and 1.14,10 nM (inactive),36 AU (inactive),-1.72 (inactive),742 nM (active),inactive
COc1ccc2nc(S(=O)Cc3ncc(C)c(OC)c3C)[nH]c2c1 (stereo not given),inactive,inactive,inactive,,,,,,,,10 nM (inactive),68 AU (inactive),,,inactive
CCN1CCN(C(=O)N[C@@H](C(=O)N[C@@H]2C(=O)N3C(C(=O)O)=C(CSc4nnnn4C)CS[C@H]23)c2ccc(O)cc2)C(=O)C1=O,inactive,inactive,inactive,0.863 (inactive) and 0.844 (inactive),1.41 and 1.35,7800 and 9270,9050 and 11000,,-0.583 (inactive) and -0.0634 (inactive),-0.0146 and -0.684,10 nM (inactive),88 AU (inactive),-0.045 (inactive),,
COc1ccc(C(=O)CC(=O)c2ccc(C(C)(C)C)cc2)cc1,inactive,inactive,inactive,0.967 (inactive) and 0.867 (inactive),0.938 and 3.78,7480 and 11300,7740 and 13000,,-0.399 (inactive) and 2 (active),0.325 and 0.254,10 nM (inactive),44 AU (inactive),,,
Cn1c(NCCN(CCO)CCCc2ccc([N+](=O)[O-])cc2)cc(=O)n(C)c1=O,inactive,inactive,inactive,0.987 (inactive) and 0.875 (inactive),1.91 and 1.23,8810 and 9410,8920 and 10800,,0.423 (inactive) and 0.101 (inactive),0.302 and -0.676,,,0.115 (inactive) and 0.85 (inactive),,
